Drawing on ChEMBL document CHEMBL2218924, “A broad activity screen in support of a chemogenomic map for kinase signalling research and drug discovery” (Biochem J, 2013), this text covers residual activity for 15 compounds.

The first assay addresses T1, Ephrin type-B receptor 1 (Homo sapiens) (UniProt P54762).
T1 sequence (whole entry): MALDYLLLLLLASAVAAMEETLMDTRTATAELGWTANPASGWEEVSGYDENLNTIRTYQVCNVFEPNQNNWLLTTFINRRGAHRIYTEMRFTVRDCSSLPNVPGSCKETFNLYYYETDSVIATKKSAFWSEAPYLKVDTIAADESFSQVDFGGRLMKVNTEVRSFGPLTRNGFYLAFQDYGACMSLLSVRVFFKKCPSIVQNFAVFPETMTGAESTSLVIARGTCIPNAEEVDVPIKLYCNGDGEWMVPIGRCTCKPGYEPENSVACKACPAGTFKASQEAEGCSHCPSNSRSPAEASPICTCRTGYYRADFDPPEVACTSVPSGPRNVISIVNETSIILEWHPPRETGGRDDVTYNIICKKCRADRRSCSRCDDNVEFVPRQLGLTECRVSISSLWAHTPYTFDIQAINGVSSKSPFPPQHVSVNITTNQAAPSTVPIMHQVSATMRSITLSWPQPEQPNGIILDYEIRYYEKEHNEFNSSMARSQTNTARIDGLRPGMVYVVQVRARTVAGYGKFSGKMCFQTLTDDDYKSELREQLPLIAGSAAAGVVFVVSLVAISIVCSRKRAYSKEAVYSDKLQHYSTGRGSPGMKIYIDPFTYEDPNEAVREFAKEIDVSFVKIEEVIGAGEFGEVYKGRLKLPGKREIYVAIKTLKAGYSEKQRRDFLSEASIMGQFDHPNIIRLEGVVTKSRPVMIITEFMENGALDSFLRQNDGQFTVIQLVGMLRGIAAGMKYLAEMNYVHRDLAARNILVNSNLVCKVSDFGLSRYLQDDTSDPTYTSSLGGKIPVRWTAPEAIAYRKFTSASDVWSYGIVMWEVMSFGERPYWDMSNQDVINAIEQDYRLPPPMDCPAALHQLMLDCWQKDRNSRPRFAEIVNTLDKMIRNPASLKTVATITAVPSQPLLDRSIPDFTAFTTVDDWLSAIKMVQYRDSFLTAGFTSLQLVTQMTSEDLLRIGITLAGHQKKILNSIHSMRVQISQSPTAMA
The following applies: at 10 µM.
`CCn1cnc2c(Nc3cccc(Cl)c3)nc(N[C@@H]3CCCC[C@@H]3N)nc21`: the residual activity worked out at 1%.

`CC(C)[C@H](CO)Nc1nc(Nc2cccc(Cl)c2)c2ncn(C(C)C)c2n1`: the residual activity was 15%.

With `COc1cc2ncnc(Nc3ccc(OCc4ccccc4)cc3)c2cc1OC`, the residual activity came out at 106%.

`O=c1[nH]c2ccccc2n1C1CCN(Cc2ccc(-c3nc4cc5[nH]cnc5cc4nc3-c3ccccc3)cc2)CC1`: the residual activity worked out at 76%.

As to `O=C1Nc2ccc3ncsc3c2/C1=C/c1c[nH]cn1`, the residual activity was found to be 9%.

Regarding `c1cc(-c2cnn3cc(-c4ccc(OCCN5CCCCC5)cc4)cnc23)ccn1`, the residual activity amounted to 0%.

For the compound `COc1ccc2c(c[n+](C)c3c4cc5c(cc4ccc23)OCO5)c1OC`, the residual activity came out at 91%.

As for `COc1ccc2c(c1)/C(=C/c1cnc[nH]1)C(=O)N2`, the residual activity was found to be 59%.

In the case of `CC(C)(C)c1cc(C=C(C#N)C#N)cc(Br)c1O`, the residual activity was 96%.

On to `COC(=O)[C@@]1(O)C[C@H]2O[C@]1(C)n1c3ccccc3c3c4c(c5c6ccccc6n2c5c31)C(=O)NC4`, for which the residual activity was 4%.

As for `O=[N+]([O-])/C=C/c1ccc2c(c1)OCO2`, the residual activity worked out at 116%.

For the compound `C[S+]([O-])c1ccc(-c2nc(-c3ccc(F)cc3)c(-c3ccncc3)[nH]2)cc1` (stereo unspecified), the residual activity worked out at 56%.

Turning to `COc1cc(OC)c(/C=C2\C(=O)Nc3ccccc32)c(OC)c1`, the residual activity came out at 88%.

For a further assay, the target named is T2, Ephrin type-B receptor 2 (Homo sapiens) (UniProt P29323).
T2 sequence (whole entry): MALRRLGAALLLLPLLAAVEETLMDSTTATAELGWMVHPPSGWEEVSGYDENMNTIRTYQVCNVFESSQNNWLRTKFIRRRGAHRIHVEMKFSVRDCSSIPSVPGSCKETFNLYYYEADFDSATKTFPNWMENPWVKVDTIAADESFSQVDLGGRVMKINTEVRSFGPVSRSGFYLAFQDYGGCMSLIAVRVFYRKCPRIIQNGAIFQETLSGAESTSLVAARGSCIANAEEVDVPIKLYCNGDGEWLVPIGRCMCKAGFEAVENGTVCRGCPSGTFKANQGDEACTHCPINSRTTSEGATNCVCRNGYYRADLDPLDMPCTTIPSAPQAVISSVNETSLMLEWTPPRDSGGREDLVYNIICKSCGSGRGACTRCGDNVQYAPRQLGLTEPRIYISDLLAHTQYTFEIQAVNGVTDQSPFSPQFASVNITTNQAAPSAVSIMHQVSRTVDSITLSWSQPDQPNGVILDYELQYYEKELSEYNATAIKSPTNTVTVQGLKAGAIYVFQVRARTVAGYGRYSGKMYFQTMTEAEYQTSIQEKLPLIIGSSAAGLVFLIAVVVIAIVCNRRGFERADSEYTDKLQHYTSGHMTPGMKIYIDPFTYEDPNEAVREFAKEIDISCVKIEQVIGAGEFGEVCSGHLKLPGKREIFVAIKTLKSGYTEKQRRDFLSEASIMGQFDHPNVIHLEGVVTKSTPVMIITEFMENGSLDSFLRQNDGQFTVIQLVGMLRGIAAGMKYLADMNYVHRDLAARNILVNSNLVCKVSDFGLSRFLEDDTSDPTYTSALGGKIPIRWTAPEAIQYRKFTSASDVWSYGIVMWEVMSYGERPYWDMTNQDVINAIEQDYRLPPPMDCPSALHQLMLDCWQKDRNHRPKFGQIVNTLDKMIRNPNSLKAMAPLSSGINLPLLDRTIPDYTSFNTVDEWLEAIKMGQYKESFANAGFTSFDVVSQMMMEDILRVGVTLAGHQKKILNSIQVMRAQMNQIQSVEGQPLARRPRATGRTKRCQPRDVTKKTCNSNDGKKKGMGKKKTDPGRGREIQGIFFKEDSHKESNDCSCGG
The following applies: at 1 µM.
On to `CCn1cnc2c(Nc3cccc(Cl)c3)nc(N[C@@H]3CCCC[C@@H]3N)nc21`, for which the residual activity was 56%.

Turning to `CC(C)[C@H](CO)Nc1nc(Nc2cccc(Cl)c2)c2ncn(C(C)C)c2n1`, the residual activity came to 71%.

As to `COc1cc2ncnc(Nc3ccc(OCc4ccccc4)cc3)c2cc1OC`, the residual activity was 118%.

Turning to `O=c1[nH]c2ccccc2n1C1CCN(Cc2ccc(-c3nc4cc5[nH]cnc5cc4nc3-c3ccccc3)cc2)CC1`, the residual activity stood at 119%.

For the compound `O=C1Nc2ccc3ncsc3c2/C1=C/c1c[nH]cn1`, the residual activity is 87%.

On to `CCc1nc(-c2ccc(OC)cc2)[nH]c1-c1ccncc1`, for which the residual activity is 120%.

For the compound `c1cc(-c2cnn3cc(-c4ccc(OCCN5CCCCC5)cc4)cnc23)ccn1`, the residual activity stood at 25%.

Take `COc1ccc2c(c[n+](C)c3c4cc5c(cc4ccc23)OCO5)c1OC`: the residual activity amounted to 121%.

With `CC(C)(C)c1cc(C=C(C#N)C#N)cc(Br)c1O`, the residual activity was 116%.

For the compound `COC(=O)[C@@]1(O)C[C@H]2O[C@]1(C)n1c3ccccc3c3c4c(c5c6ccccc6n2c5c31)C(=O)NC4`, the residual activity came out at 114%.

`O=[N+]([O-])/C=C/c1ccc2c(c1)OCO2`: the residual activity was 116%.

Turning to `C[S+]([O-])c1ccc(-c2nc(-c3ccc(F)cc3)c(-c3ccncc3)[nH]2)cc1` (stereo unspecified), the residual activity came out at 101%.

For the next assay, the target named is T2, Ephrin type-B receptor 2 (Homo sapiens). The following applies: at 10 µM.
Take `CCn1cnc2c(Nc3cccc(Cl)c3)nc(N[C@@H]3CCCC[C@@H]3N)nc21`: the residual activity turned out to be 0%.

With `CC(C)[C@H](CO)Nc1nc(Nc2cccc(Cl)c2)c2ncn(C(C)C)c2n1`, the residual activity was found to be 3%.

In the case of `COc1cc2ncnc(Nc3ccc(OCc4ccccc4)cc3)c2cc1OC`, the residual activity stood at 114%.

Consider `O=c1[nH]c2ccccc2n1C1CCN(Cc2ccc(-c3nc4cc5[nH]cnc5cc4nc3-c3ccccc3)cc2)CC1`, for which the residual activity turned out to be 90%.

On to `O=C1Nc2ccc3ncsc3c2/C1=C/c1c[nH]cn1`, for which the residual activity was 29%.

For `CCc1nc(-c2ccc(OC)cc2)[nH]c1-c1ccncc1`, the residual activity was 115%.

For `O=C1c2ccccc2-c2nc3nnnn3nc21`, the residual activity is 138%.

Take `c1cc(-c2cnn3cc(-c4ccc(OCCN5CCCCC5)cc4)cnc23)ccn1`: the residual activity was found to be 0%.

With `COc1ccc2c(c[n+](C)c3c4cc5c(cc4ccc23)OCO5)c1OC`, the residual activity was found to be 121%.

With `COc1ccc2c(c1)/C(=C/c1cnc[nH]1)C(=O)N2`, the residual activity was 97%.

As to `CC(C)(C)c1cc(C=C(C#N)C#N)cc(Br)c1O`, the residual activity stood at 121%.

`COC(=O)[C@@]1(O)C[C@H]2O[C@]1(C)n1c3ccccc3c3c4c(c5c6ccccc6n2c5c31)C(=O)NC4`: the residual activity came out at 55%.

On to `O=[N+]([O-])/C=C/c1ccc2c(c1)OCO2`, for which the residual activity came to 124%.

On to `C[S+]([O-])c1ccc(-c2nc(-c3ccc(F)cc3)c(-c3ccncc3)[nH]2)cc1` (stereo unspecified), for which the residual activity was found to be 61%.

The next assay deals with T3, Ephrin type-B receptor 3 (Homo sapiens) (UniProt P54753).
T3 sequence (whole entry): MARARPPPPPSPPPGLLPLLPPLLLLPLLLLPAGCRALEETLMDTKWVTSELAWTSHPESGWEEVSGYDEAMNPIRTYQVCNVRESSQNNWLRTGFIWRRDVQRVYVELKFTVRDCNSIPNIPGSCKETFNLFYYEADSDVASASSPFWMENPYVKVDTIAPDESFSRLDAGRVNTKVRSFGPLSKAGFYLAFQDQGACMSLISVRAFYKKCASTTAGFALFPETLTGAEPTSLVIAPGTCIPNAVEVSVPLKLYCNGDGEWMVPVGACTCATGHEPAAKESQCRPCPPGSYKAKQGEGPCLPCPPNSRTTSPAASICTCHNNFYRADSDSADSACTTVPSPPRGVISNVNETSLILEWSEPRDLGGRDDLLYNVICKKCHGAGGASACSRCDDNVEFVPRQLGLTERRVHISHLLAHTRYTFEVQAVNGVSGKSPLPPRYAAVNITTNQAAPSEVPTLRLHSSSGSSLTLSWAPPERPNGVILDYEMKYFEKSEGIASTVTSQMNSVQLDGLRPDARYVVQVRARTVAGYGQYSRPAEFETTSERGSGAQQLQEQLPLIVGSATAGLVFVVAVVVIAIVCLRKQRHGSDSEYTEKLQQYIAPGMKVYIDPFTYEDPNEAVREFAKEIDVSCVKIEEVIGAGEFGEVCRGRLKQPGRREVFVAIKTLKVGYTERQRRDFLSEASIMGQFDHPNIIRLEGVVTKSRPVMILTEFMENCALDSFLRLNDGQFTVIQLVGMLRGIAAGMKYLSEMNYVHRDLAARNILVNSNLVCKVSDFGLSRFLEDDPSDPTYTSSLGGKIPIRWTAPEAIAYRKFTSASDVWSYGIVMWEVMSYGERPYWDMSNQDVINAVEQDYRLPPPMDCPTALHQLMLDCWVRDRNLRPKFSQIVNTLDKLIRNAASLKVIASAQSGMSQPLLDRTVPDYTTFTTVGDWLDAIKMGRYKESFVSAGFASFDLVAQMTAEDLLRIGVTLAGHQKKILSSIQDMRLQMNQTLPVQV
The following applies: at 1 µM.
Turning to `COc1cc2ncnc(Nc3ccc(OCc4ccccc4)cc3)c2cc1OC`, the residual activity is 117% (inactive).

Regarding `O=c1[nH]c2ccccc2n1C1CCN(Cc2ccc(-c3nc4cc5[nH]cnc5cc4nc3-c3ccccc3)cc2)CC1`, the residual activity was 123% (inactive).

For the compound `O=C1Nc2ccc3ncsc3c2/C1=C/c1c[nH]cn1`, the residual activity was 120% (inactive).

Turning to `CCc1nc(-c2ccc(OC)cc2)[nH]c1-c1ccncc1`, the residual activity was 110% (inactive).

On to `O=C1c2ccccc2-c2nc3nnnn3nc21`, for which the residual activity was 108% (inactive).

In the case of `c1cc(-c2cnn3cc(-c4ccc(OCCN5CCCCC5)cc4)cnc23)ccn1`, the residual activity was 118% (inactive).

For `COc1ccc2c(c[n+](C)c3c4cc5c(cc4ccc23)OCO5)c1OC`, the residual activity was 126% (inactive).

On to `CC(C)(C)c1cc(C=C(C#N)C#N)cc(Br)c1O`, for which the residual activity is 96% (inactive).

In the case of `COC(=O)[C@@]1(O)C[C@H]2O[C@]1(C)n1c3ccccc3c3c4c(c5c6ccccc6n2c5c31)C(=O)NC4`, the residual activity was 110% (inactive).

On to `O=[N+]([O-])/C=C/c1ccc2c(c1)OCO2`, for which the residual activity is 117% (inactive).

With `C[S+]([O-])c1ccc(-c2nc(-c3ccc(F)cc3)c(-c3ccncc3)[nH]2)cc1` (stereo unspecified), the residual activity was 114% (inactive).

`COc1cc(OC)c(/C=C2\C(=O)Nc3ccccc32)c(OC)c1`: the residual activity is 124% (inactive).
